Measured values taken from PubChem BioAssay (NCI).
The panel holds about 83,000 compounds, 20% with a hit somewhere; the sample as a whole holds those more often.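 Percent growth is the endpoint: 0 to 100 indicates growth inhibition (40 means 60% inhibition), 0 means no net growth, and negative values indicate cell death.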 Values without a mark were called inactive. Activity calls are given as the source filed them. The calls were made as follows: active = growth percent below 10; inactive = the rest.

What follows are compounds tested on NCI-H522 lung (assay: NCI-60 one-dose screen, 48 h (100 = growth as untreated, 0 = no growth, -100 = all killed)). Conditions: 10 µM unless noted.

Structure (SMILES)	growth
COC(=O)[C@]1(C)CC[C@]2(C)CC[C@]3(C)C(=CC(=O)[C@@H]4[C@@]5(C)CCC(=O)NC(C)(C)[C@@H]5CC[C@]43C)[C@@H]2C1	-73.4% [100 µM] (active)
O=C(CSc1nc2ccc([N+](=O)[O-])cc2[nH]1)Nc1cccc(Cl)c1	4.64% (active)
CCn1cc(-c2ccnc(NCCNS(=O)(=O)c3cccc4ccccc34)c2)c(-c2cccc(O)c2)n1	105%

What follows are compounds tested on A549/ATCC NSCLC in the same assay as above. Conditions: 10 µM unless noted.

Structure (SMILES)	growth
CCOc1cc(/C=N\NC(=O)N/N=C/c2ccc(O)c(OCC)c2)ccc1O	59.4%
Cc1ccc(C2=C/C(=C/c3ccc(Br)cc3)C(=O)N2CCc2ccc(S(N)(=O)=O)cc2)cc1	96%
Clc1ccc(N2CCN(CCCN3CCN(c4cccc(Cl)c4)CC3)CC2)cc1	58.3%
CC(C)OC(=O)Nc1cc(F)ccc1F	99.7%
C[C@H]1[C@H](C)CC[C@]2(C(=O)N3CCN(C)CC3)CC[C@]3(C)C(=CC[C@@H]4[C@@]5(C)C/C(=C/c6ccco6)C(=O)C(C)(C)[C@@H]5CC[C@]43C)[C@H]12	24.8% [100 µM]
CC(C)C1=NOC(=O)C1=Cc1cn(-c2ccccc2)nc1-c1ccc(Br)cc1	98.2%
C=C(CN=[N+]=[N-])[C@@H]1CC[C@]2(C)[C@H](CC[C@@H]3[C@H]4[C@H]5OC(=O)[C@@]4(CCC5(C)C)CC[C@]32C)[C@@]1(C)CCC#N	78.6% [100 µM]
Nn1c(Nc2ccc(S(=O)(=O)Nc3ncccn3)cc2)nnc(/C=C/c2c(O)ccc3ccccc23)c1=O	89.5%
